Assay [1] in a line: IUF_NPC1b_proliferation_BrdU_72hr: Leibniz Research Institute for Environmental Medicine (IUF) 72-hour Neural Progenitor Cell Bromodeoxyuridine (BrdU) Proliferation Assay (NPC1b) (AID 2284207). In a few lines: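 BrdU luminescence ELISA quantified DNA synthesis over the last 16 h of a 72 h exposure, fitted against DMSO. Primary hNPC spheres from gestational week 16-19 cortex grown with EGF/FGF at 37C, pH 7.2-7.6.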

Assay [2] is described as follows: IUF_NPC1a_proliferation_area_72hr: Leibniz Research Institute for Environmental Medicine (IUF) 72-hour Neural Progenitor Cell Proliferation Area Assay (NPC1a) (AID 2284208). In a few lines: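 Proliferation is scored as sphere area gain in primary human fetal neural progenitors treated for 72 h in EGF/FGF-containing medium. Viability, LDH and BrdU readouts come from the same wells.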

The nature of assay [3]: IUF_NPC1_viability_72hr: Viability Assessment at 72 hours in the Leibniz Research Institute for Environmental Medicine (IUF) Neural Progenitor Cell Proliferation Assay (NPC1) (AID 2284209). A digest of the protocol:
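Single spheres (0.25-0.35 mm) of human fetal cortex-derived neural progenitor cells were grown in proliferation medium with EGF and FGF at 37C and 5% CO2. They were exposed for 72 h without renewal, and viability was read by alamar blue resorufin fluorescence.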

The nature of assay [4]: CCTE_Mundy_HCI_Cortical_Synap_Neur_Matur_NeuriteSpotCountPerNeuriteLength: CCTE's Synaptogenesis and Neurite Maturation Assay in rat cortical cells for Neurite Spot Count per Neurite Length, Mundy Lab (AID 2284210). A digest of the protocol: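 Rat primary cortical cultures, AraC added at DIV 5 to suppress glia; chemical exposure from DIV 7 to DIV 12. Fixed cells stained for MAP2 and synaptophysin plus Hoechst; synaptophysin puncta per neurite length quantified by high-content imaging, relative to DMSO.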

Assay [5] in a line: CCTE_Mundy_HCI_Cortical_Synap_Neur_Matur_BPCount: CCTE's Synaptogenesis and Neurite Maturation Assay in rat cortical cells for Branch Point Count, Mundy Lab (AID 2284211). In a few lines:
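Rat primary cortical cultures, AraC added DIV 5; chemicals dosed DIV 7 through DIV 12. Fixed cells stained for MAP2, synaptophysin and Hoechst; neurite branch points counted by automated high-content imaging, fitted relative to DMSO.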

Assay [6] is described as follows: CCTE_Mundy_HCI_Cortical_NOG_NeuriteCount: CCTE's Neurite Outgrowth Assay in rat cortical cells for Neurite Count, Mundy Lab (AID 2284212).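 Note: cells fixed about two days after chemical exposure began.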 In a few lines:
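Neurite number per cell from high-content imaging of betaIII-tubulin immunostaining, with Hoechst nuclear counterstain.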

A short description of assay [7]: CCTE_Mundy_HCI_Cortical_NOG_NeuriteLength: CCTE's Neurite Outgrowth Assay in rat cortical cells for Neurite Length, Mundy Lab (AID 2284213).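 For AC50: neurites imaged about 48 to 50 h after chemical exposure began.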 A digest of the protocol:
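Neurite length was read by high-content imaging of βIII-tubulin-labelled neurites in rat primary cortical cultures. Activity was fitted relative to DMSO.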

The nature of assay [8]: CCTE_Mundy_HCI_Cortical_Synap_Neur_Matur_NeuriteLength: CCTE's Synaptogenesis and Neurite Maturation Assay in rat cortical cells for Neurite Length, Mundy Lab (AID 2284214). In a few lines: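 Rat primary cortical cultures, AraC added DIV 5, dosed DIV 7 through DIV 12 […]. Fixed, MAP2/synaptophysin immunostained with Hoechst; neurite length by high-content imaging, fitted in positive direction versus DMSO.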

The nature of assay [9]: CCTE_Mundy_HCI_Cortical_Synap_Neur_Matur_NeuriteSpotCountPerNeuron: CCTE's Synaptogenesis and Neurite Maturation Assay in rat cortical cells for Neurite Spot Count per Neuron Count, Mundy Lab (AID 2284215). A digest of the protocol:
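Synapse density is scored as synaptophysin spots along neurites per neuron in fixed rat cortical neurons, measured at DIV 12 after chemical dosing at DIV 7. DMSO is the negative control and activity baseline.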

Assay [10] is described as follows: CCTE_Mundy_HCI_Cortical_Synap_Neur_Matur_SynapseCount: CCTE's Synaptogenesis and Neurite Maturation Assay in rat cortical cells for Synapse Count, Mundy Lab (AID 2284218). In a few lines:
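Rat primary cortical cultures, AraC at DIV 5, chemical dosing DIV 7 to DIV 12 (288.33 h). Fixed cells stained for MAP2, synaptophysin and Hoechst; synapses per neuron counted by high-content imaging, loss of signal versus DMSO.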

Assay [11] can be described thus: CCTE_Mundy_HCI_Cortical_Synap_Neur_Matur_NeuriteCount: CCTE's Synaptogenesis and Neurite Maturation Assay in rat cortical cells for Neurite Count, Mundy Lab (AID 2284222).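 Note: exposure from day 7 to day 12 in vitro with readout at day 12.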 A digest of the protocol: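 Rat primary cortical cells; AraC added at DIV 5, chemicals dosed with media change at DIV 7 through DIV 12. MAP2/synaptophysin/Hoechst immunostaining, high-content imaging of neurite number; fitted relative to DMSO.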

Assay [12] can be described thus: CCTE_Mundy_HCI_Cortical_Synap_Neur_Matur_CellBodySpotCount: CCTE's Synaptogenesis and Neurite Maturation Assay in rat cortical cells for Cell Body Spot Count, Mundy Lab (AID 2284223). In a few lines:
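Synapse number at neuronal cell bodies was quantified as synaptophysin puncta per neuron in rat cortical cultures exposed from DIV 7 to DIV 12. Values were normalised to DMSO.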

A short description of assay [13]: CCTE_Mundy_HCI_hNP1_Pro_ResponderAvgInten: CCTE's Proliferation Assay in human neuroprogenitor cells, Mundy Lab (AID 2284224; active = hit-call score of the fitted dose curve at least 0.9, where 1 is the maximum;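 note: human neural progenitor cells hNP1 derived from WA09 embryonic stem cells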). A digest of the protocol:
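Proliferation read as average intensity of BrdU-positive cells, imaged at 26.25 h post-dosing: chemical exposure started after 40–44 h culture, BrdU during final 4 h, paraformaldehyde fixation. Positive-direction fit relative to DMSO.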

Assay [14] is described as follows: UKN4_HCS_LUHMES_cell_viability: Viability Assessment in the University of Konstanz (UKN) Leist Lab Neurite Outgrowth Assay in human LUHMES cells (UKN4) (AID 2284232). A digest of the protocol:
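LUHMES precursors differentiated 2 days, replated at 30000 cells/well without cAMP/GDNF, then compound-treated 24 h. Viability from Hoechst H-33342 and calcein-AM live staining (30 min) by high-content fluorescence imaging; bidirectional fit versus DMSO.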

Read-out in assay [15]: Secreted IgG (sIgG), gene 3500
Briefly: BSK_BT_sIgG: BioMAP Diversity Plus: BT Assay for Secreted IgG (sIgG) Biomarker Activity (AID 2284226). As to conditions: primary human B cells with PBMC. In a few lines: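 Human B cell plus PBMC co-culture; secreted IgG measured by ELISA 24 h after chemical dosing. Response fitted in positive direction relative to DMSO baseline.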

A short description of assay [16]: BSK_BT_Bcell_Proliferation: Viability Assessment in the BioMAP Diversity Plus: BT Assay for B cell Proliferation (AID 2284227). As to conditions: primary human B cells with PBMC. A digest of the protocol:
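Human B cells co-cultured with PBMC were dosed with test chemicals and relative cell number was quantified by SRB staining at 72 h. Cells were fixed in 10% TCA, stained with 0.1% SRB and read at 560 nm. Activity was fitted in the positive direction against DMSO.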

Read-out in assay [17]: Interleukin 6 (IL6), IL6 (gene 3569)
Description: BSK_BT_xIL6: BioMAP Diversity Plus: BT Assay for Interleukin 6 (IL6) Biomarker Activity (AID 2284228). The note with it: primary human B cells with PBMC. In a few lines:
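Chemical added to human B cell/PBMC co-culture → 24 h → supernatant IL-6 by Luminex xMAP → fit vs DMSO baseline, upward direction.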

Read-out in assay [18]: Interleukin 17A (IL17A), IL17A (gene 3605)
Briefly: BSK_BT_xIL17A: BioMAP Diversity Plus: BT Assay for Interleukin 17A (IL17A) Biomarker Activity (AID 2284229). As to conditions: primary human B cells with PBMC. A digest of the protocol: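 Chemicals were added to a human B cell and PBMC co-culture. After 24 h, secreted IL-17A was measured with Luminex xMAP. Curves were fitted in the positive direction, with DMSO wells as baseline.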

Read-out in assay [19]: Tumor necrosis factor (Homo sapiens) (UniProt P01375)
Description: BSK_BT_xTNFa: BioMAP Diversity Plus: BT Assay for Tumor necrosis factor alpha (TNF-alpha) Biomarker Activity (AID 2284230). As to conditions: primary human B cells with PBMC. In a few lines:
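B cells with PBMC in co-culture, dosed and sampled at 24 h; secreted TNF-alpha measured by Luminex xMAP bead assay. Activity fitted in the gain direction against DMSO as negative control and baseline.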

Assay [20] is described as follows: TAMU_PeakParms_SingleDonor1434_Chronotropy: Texas A&M University (TAMU) 1.5-hr Human Induced Pluripotent Stem Cell (iPSC)-derived Cardiomyocytes Calcium (Ca+2) Flux Assay for Cardiotoxicity: Chronotropy (changes in peak frequency) (AID 2284217). As to conditions: actives raise or lower the signal. In a few lines: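 iPSC-derived cardiomyocytes (single donor 1434) dosed at 0.2, 1, 10 and 100 uM in 0.5% DMSO for 1.5 h at 37C; Ca2+ dye fluorescence gave average beat frequency. Zero-beat points removed; bidirectional fit versus DMSO, POD as EC05.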

The values that follow come from PubChem BioAssay (EPA / NIEHS).

Inconclusive results are not listed. Some structures have more than one record in an assay (separate samples or runs), and their calls can disagree. The source made the active and inactive calls. Rule for the calls, unless noted: active = hit-call score of the fitted dose curve at least 0.9, where 1 is the maximum; inactive = score below 0.9.

Sequence of Tumor necrosis factor (Homo sapiens) (P01375 whole entry, looked up): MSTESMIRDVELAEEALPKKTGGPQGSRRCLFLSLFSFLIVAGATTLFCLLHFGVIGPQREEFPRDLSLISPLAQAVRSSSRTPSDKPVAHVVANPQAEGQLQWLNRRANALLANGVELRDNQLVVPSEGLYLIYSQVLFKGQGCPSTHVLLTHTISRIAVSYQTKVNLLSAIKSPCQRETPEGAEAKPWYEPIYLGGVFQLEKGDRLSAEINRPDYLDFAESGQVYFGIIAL

Usually AC50 stands for the midpoint of the concentration-response curve, whichever way the signal moves. Regarding `Nc1ncn([C@@H]2O[C@H](CO)[C@@H](O)[C@H]2O)c(=O)n1`, the AC50 in assay [1] is 0.253 µM (active); in assay [7] it was 7.87 µM (active); in [13], 8.32 µM (active); in assay [14], 16.5 µM (active). Further, the result in [2], in assay [3], in assay [4], in assay [5], in assay [6] and in assay [7] was inactive. Further, the result in [8], in [9], in [10], in assay [11] and in assay [12] was inactive.
Turning to `CC1OC1C1CCC2(C)OC2C1` (stereo unspecified), the result in assay [15], in assay [16], in assay [17], in assay [18] and in assay [19] was inactive.
With `O=Nc1ccc(O)cc1`, the outcome in assay [15], in assay [16], in [17], in [18] and in assay [19] was inactive.
`CC(C)(c1cc(Br)c(OCCO)c(Br)c1)c1cc(Br)c(OCCO)c(Br)c1`: the AC50 in assay [15] was 8.71 µM (active); in assay [16], 21.2 µM (active); in [17] it was 16.2 µM (active); in assay [18], 20.8 µM (active); in assay [19], 30.2 µM (active).
Taken in the same sequence, the figures for `O=C(Cl)c1cc(C(=O)Cl)cc(C(=O)Cl)c1` were 14.6 µM (active), 29.3 µM (active), 27.6 µM (active), 15.4 µM (active) and 31.9 µM (active).
Consider `CCCCC(CC)COC(=O)c1ccccc1O` (stereo unspecified), for which the half-maximal activity concentration (AC50) in assay [15] was 7.14 µM (active). Moreover, the outcome in assay [16], in [17], in assay [18] and in assay [19] was inactive.
Regarding `O=C(Nc1ccccc1SSc1ccccc1NC(=O)c1ccccc1)c1ccccc1`, the half-maximal activity concentration (AC50) in assay [15] is 4.59 µM (active); in assay [16], 5.95 µM (active); in assay [17], 13.2 µM (active); in assay [18], 5.93 µM (active); in [19], 11.7 µM (active).
For `C=CCOCC(O)CCl` (stereo unspecified), the AC50 in assay [15] was 20 µM (active). Further, the outcome in assay [16], in assay [17], in [18] and in assay [19] was inactive.
As for `N[C@H]1C(O)O[C@H](CO)[C@H](O)[C@@H]1O` (stereo partly specified), the compound was classed as inactive in assay [4], in assay [5], in [6], in assay [7], in assay [8] and in assay [9]. Moreover, the result in assay [10], in [11], in [12] and in assay [13] was inactive.
Regarding `c1ccc2c(c1)ccc1ncccc12`, the outcome in [15], in assay [16], in assay [18] and in assay [19] was inactive. In addition, the half-maximal activity concentration (AC50) in [17] is 1.14 µM (active).
As for `N#[N+]c1ccc2c(S(=O)(=O)[O-])cccc2c1O`, the outcome in [15], in assay [16], in [17], in [18] and in [19] was inactive.
Turning to `O=C(O)CCCC[C@@H]1SC[C@@H]2NC(=O)N[C@@H]21`, in [20], the outcome was inactive.
Consider `CCO[Si](CCCN=C=O)(OCC)OCC`, for which the outcome in assay [15], in [16], in assay [17], in [18] and in [19] was inactive.
`C=CC=CC=CCCCCC`: the AC50 in assay [15] was 7.13 µM (active); in assay [17], 6.43 µM (active). Also, the result in [16], in [18] and in [19] was inactive.
Take `CCCCCCCCc1ccc(Nc2ccc(CCCCCCCC)cc2)cc1`: the result in assay [15], in assay [16], in assay [17], in [18] and in assay [19] was inactive.
As for `CCCCNc1ccc(NCCCC)c2c1C(=O)c1ccccc1C2=O`, the outcome in [15], in assay [16], in assay [17], in assay [18] and in assay [19] was inactive.
